# Rows were chosen to be rich in hits. Some 4.7% of all compounds tested hit in one or more screens of this group.
# PABP polyA inh – PABP poly(A) RNA binding inhibitors, primary screen, biochemical, fluorescence polarization, uHTS; inhibition, % at 35 µM; actives 1% (n = 290,000); AID 2014, 2009;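 further: calls also rest on retests at 20 µM and on dose response follow-up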
# MLLE-PAM2 inh – inhibitors of PABP1 MLLE–PAM2 peptide binding, primary screen, biochemical, fluorescence polarization, FITC-PAM2, GST-MLLE; Polyadenylate-binding protein 1 (Homo sapiens), P11940; inhibition, % at 20 µM; actives 0.36% (n = 360,000); in the data active means inhibition above about 35%, passing the limit was not always enough;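 further: plate controls were DMSO wells with GST-MLLE for no effect and wells lacking GST-MLLE protein for full effect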
# eIF4H inh – human eIF4H binding inhibitors, primary screen, translation initiation inhibitor project, biochemical, uHTS, fluorescence polarization; Eukaryotic translation initiation factor 4H (Homo sapiens), Q15056; eIF4H fluorescence polarization binding assay; inhibition, % at 35 µM; actives 0.94% (n = 290,000);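 further: calls also rest on retests at 20 µM and on dose response follow-up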
# Efflux pump inh – inhibitors of Candida efflux pumps in yeast, primary screen, S. cerevisiae, Nile Red, multiplex. S. cerevisiae Candida pump triplex. actives 0.44% (n = 330,000). inhibition, % at 10 µM. AID 485275, 2010;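 active means plate passing quality check with inhibition over a set limit, or well fluorescence over plate mean plus 4 SD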;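 further: Nile Red retained in pooled yeast measured as flow cytometry median fluorescence; 0% = buffer negative control and 100% = Enniatin B positive control; higher means more Nile Red kept so more efflux inhibition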
# SUMO HTRF inh – inhibitors of in vitro SUMOylation cascade, primary screen, biochemical, HTRF, uHTS | AID 2006, 2009 | actives 0.36% (n = 290,000) | SUMO-conjugating enzyme UBC9 (Homo sapiens), P63279 | HTRF SUMOylation assay, SAE1/SAE2 + UBC9 | inhibition, % at 35 µM; in the data active means inhibition above about 50%, passing the limit was not always enough; inconclusive means no clear call, values can overlap the other calls
# ALR inh – inhibitors of human ALR sulfhydryl oxidase, primary screen, biochemical, H2O2 detection, HRP-luminol luminescence, single point; actives 3.8% (n = 290,000); AID 485317, 2010; purified ALR, DTT oxidation; FAD-linked sulfhydryl oxidase ALR (Homo sapiens), P55789; inhibition, % (test concentration not listed);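 active means mean replicate inhibition above about 79%, with every replicate also reaching it, limit read from the data; inconclusive means only one of the two criteria met; inactive means mean below limit and not every replicate reaching it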
# Target sequence (P55789 whole entry, looked up): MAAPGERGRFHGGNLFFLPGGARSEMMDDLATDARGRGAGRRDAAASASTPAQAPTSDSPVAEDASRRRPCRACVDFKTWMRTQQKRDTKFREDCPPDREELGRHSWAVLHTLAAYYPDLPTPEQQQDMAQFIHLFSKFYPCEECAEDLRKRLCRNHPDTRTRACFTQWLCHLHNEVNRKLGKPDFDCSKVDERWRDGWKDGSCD
# An asterisk follows results filed as active; ? = inconclusive; nt = no result shown; + = active, no number. Unless noted, how the calls were made is not given here.
SMILES,PABP polyA inh,MLLE-PAM2 inh,eIF4H inh,Efflux pump inh,SUMO HTRF inh,ALR inh
CCCCN1CC(=O)N2[C@H]3c4ccccc4OC[C@@H]3[C@H](c3ccccc3)[C@]2(C)C1=O,nt,17,nt,0,nt,-1
CCc1nn(C)c(-c2n[nH]c(=S)n2N)c1Cl,-10,-45,-6,0,4,91*
Cc1cccc(Nc2nc(-c3ccccn3)cs2)n1,-5,9,6,0,2,89*
Cc1ccc(S(=O)(=O)/C(C#N)=C/c2c(N3CCN(Cc4ccccc4)CC3)nc3ccccn3c2=O)cc1,43*,13,?,0,0,-2
O=C(NNC(=O)c1cc2cc3ccccc3nc2s1)c1cccc(C(F)(F)F)c1,14,16,51*,0,20,-2
CCOC1=CC2=C(C(=O)C(Cl)=CC2=O)[C@@H]2CN(S(=O)(=O)c3ccc(C)cc3)[C@@H](c3ccccc3)[C@H]12,nt,46*,nt,nt,nt,nt
O=C(NC(=S)Nc1ccc(S(=O)(=O)Nc2nccs2)cc1)c1cccnc1,-6,41*,10,0,4,44
Nc1n[nH]c(N)c1N=Nc1ccccc1,7,-8,10,0,4,95*
CC(C)c1nc2sc3c(SCC(=O)NCc4ccco4)ncnc3c2c2c1CCC2,52,4,14*,0,-98,-1
O=C(NCc1ccccc1)c1cc(C2CCCCN2S(=O)(=O)c2cccs2)on1 (stereo unspecified),nt,3,nt,nt,nt,nt
CCN(CC(=O)Nc1c(F)cccc1F)C(=O)CNC(=O)c1ccc2ccccc2c1,nt,2,nt,0,nt,-5
CC(C(=O)OCC(=O)NC1CCCC1)N1C(=O)c2ccccc2C1=O (stereo unspecified),nt,-3,nt,0,nt,-1
Cc1oc2c(c(C)cc3oc(=O)c(CC(=O)N[C@H](C(=O)O)C(C)C)c(C)c32)c1C,4,8,-9,0,51*,7
CCOC(=O)COc1cc2c(C(=O)OCC)c(C)oc2cc1Br,-2,-17,-4,0,-16,97*
Cn1ccnc1SCC(=O)Nc1ccccc1,6,15,-2,0,-20,99*
N#C/C(=N\Nc1c(Cl)cccc1Cl)C(=O)NN,2,-76,-2,0,6,98*
Cc1cccn2c(=O)c(C=O)c(Cl)nc12,8,27,5,0,18,98*
O=C1CSC(c2cccs2)N1c1ccccc1 (stereo unspecified),-9,7,-7,0,34,nt
c1ccc(C[n+]2csc3ccccc32)cc1,10,43*,-12,0,-12,24
CC(C(=O)N1CCN(c2ccccc2)CC1)c1ccc([N+](=O)[O-])cc1 (stereo unspecified),-5,2,-4,0,0,nt
Cc1ccc(-c2ccc(/C=C(\C#N)C(=O)Nc3cc(C)nn3-c3ccccc3)o2)cc1,-1,nt,25,1.5*,13,-6
CCn1c(CNc2nc3ccccc3n2C(C)C)nc2ccccc21,11,8,6,0,-14,98*
CN(C)CC(=O)Nc1nc(-c2ccccc2)cs1,13,2,-2,0,0,5
COc1ccccc1NC(=O)CSc1nc(O)cc(=O)n1C,-17,6,-18,0,-8,99*
CC(=O)Nc1ccc(NCN2C(=O)[C@@H]3[C@H]4CC[C@H](C4)[C@@H]3C2=O)cc1,-15,9,-4,0,21,94*
SMILES,PABP polyA inh,MLLE-PAM2 inh,eIF4H inh,Efflux pump inh,SUMO HTRF inh,ALR inh
Cn1cccc1/C=C(/C#N)c1ccc(F)cc1,-6,0,-7,0,-3,-4
CCCCNC(=O)CCC(=O)NNc1nc2ccccc2c2nc(C)nn12,0,10,-10,0,-15,-3
O=C(CCNC(=O)c1ccccc1)NNC(=O)c1ccccc1Br,nt,-7,nt,0,nt,-1
CCCN(CCC)c1ccc(/C=N/NC(=O)CN2CCOCC2)cc1,-3,-12,-9,0,14,99*
CC(C(=O)O)N1C(=O)/C(=C/c2cccn2C)SC1=S (stereo unspecified),+,-135,93,0,17,12
Cc1ccc(CN2CC(N3CCN(C)CC3)CS2(=O)=O)cc1 (stereo unspecified),nt,-2,nt,nt,nt,nt
Cc1ccc(SCC(=O)N2CCN(S(=O)(=O)c3cccs3)CC2)cc1,nt,-18,nt,0,nt,-13
O=C(/C=C/c1ccccc1)NCc1ccco1,-4,-9,-6,0,-4,1
CCOC(=O)c1c(-c2cccs2)csc1NC(=O)CNCCN1CCOCC1,12,nt,4,nt,-3,nt
COc1cccc(N2CCN(C(=O)NC3CCCCC3)CC2)c1,-10,4,10,1,5,77*
Cc1ccc(-c2csc(N=C(N)N)n2)cc1,-11,25,1,0,12,99*
O=S(=O)(c1ccccc1F)N1CCN(CCc2ccccc2)CC1,13,8,1,0,11,nt
O=C(CSc1ccc(-c2ccco2)nn1)NCc1ccccc1,6.9*,32,97*,0,18,-6
O=C(O)c1ccccc1NCc1cccnc1,nt,12,nt,0,nt,7
Nc1cc(=O)[nH]c(SCc2ccccc2Cl)n1,-1,-16,-4,0,3,-7
O=C1c2ccccc2C(=O)N1CCCCNc1ccccc1,nt,-5,nt,nt,nt,nt
COCCOc1ccc(C(F)(F)F)cc1NC(=O)CN1C(=O)NC2(CCc3ccccc32)C1=O (stereo unspecified),nt,-14,nt,0,nt,7
COCCn1c(SCC(=O)NC2CCCCC2)nc2c(c1=O)SCC2,-2,11,10,0,-4,-14
CCc1nc(SCC(=O)Nc2ccc(N(CC)CC)cc2)n[nH]1,nt,9,nt,nt,nt,nt
C[C@@H](O)C1NC(=O)[C@H](CCCCN)NC(=O)c2cc([N+](=O)[O-])cc(I)c2NCCC[C@@H](C(N)=O)NC1=O (stereo partly specified),-4,4,-10,nt,8,-13
CCOc1ccccc1NC(=O)NCCCCc1ccccc1,3,1,-6,0,6,-6

# Screening results (PubChem BioAssay)
